Results reported in PMC7862700, “An all-to-all approach to the identification of sequence-specific readers for epigenetic DNA modifications on cytosine”.

Legend:
Assay in all cases: DAPPL (digital affinity profiling via proximity ligation, sequencing); 10 mM Tris-HCl pH 7.5, 50 mM NaCl, 1 mM DTT, 4% glycerol, room temperature, 30 min; GST-TFs on glutathione beads, 16-mer random dsDNA library, 0.1% formaldehyde crosslink after washing; high values mean tight binding
Conditions in all cases: protein: recombinant; tags: N-terminal GST; dsDNA, one strand shown
FEV = molecular target: T1, FEV (Homo sapiens, UniProt Q99581 1-238)
T1 sequence: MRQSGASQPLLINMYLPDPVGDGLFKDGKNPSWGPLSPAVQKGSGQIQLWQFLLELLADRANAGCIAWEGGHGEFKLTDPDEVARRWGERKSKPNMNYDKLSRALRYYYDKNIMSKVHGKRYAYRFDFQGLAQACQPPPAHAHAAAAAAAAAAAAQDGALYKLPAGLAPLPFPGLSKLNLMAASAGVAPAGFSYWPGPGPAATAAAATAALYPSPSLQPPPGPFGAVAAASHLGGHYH
Procedure, shortened: (§1)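 GST fusions of human transcription factors were expressed in yeast and captured with glutathione beads. Once given DNA barcodes and pooled alongside a tag-only sample, they were incubated for 30 min at room temperature with 200 nmole of a random double-stranded 16-mer DNA library in Tris/NaCl/DTT/glycerol buffer, then washed, crosslinked (0.1% formaldehyde), proximity-ligated, PCR-amplified and sequenced on an Illumina NextSeq500. The binding signal of each hexamer is its read frequency for a factor divided by its frequency for the tag-only sample.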

ETV5 = ETV5 (Homo sapiens, UniProt P41161 1-510)
Procedure, shortened: as §1

SPIC = molecular target: T2, SPIC (Homo sapiens, UniProt Q8N5J4 1-248)
T2 sequence: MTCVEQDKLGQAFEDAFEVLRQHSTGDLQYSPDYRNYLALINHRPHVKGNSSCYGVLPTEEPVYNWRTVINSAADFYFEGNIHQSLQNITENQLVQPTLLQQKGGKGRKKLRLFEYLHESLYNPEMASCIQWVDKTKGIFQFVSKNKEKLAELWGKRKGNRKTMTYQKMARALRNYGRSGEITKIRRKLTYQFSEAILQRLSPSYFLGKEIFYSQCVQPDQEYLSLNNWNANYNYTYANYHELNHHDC
Procedure, shortened: as §1

ELF4 = ELF4 (Homo sapiens, UniProt Q99607 1-663)
Procedure, shortened: as §1

ELK4 = molecular target: T3, ELK4 (Homo sapiens, UniProt P28324-2 1-405)
T3 sequence: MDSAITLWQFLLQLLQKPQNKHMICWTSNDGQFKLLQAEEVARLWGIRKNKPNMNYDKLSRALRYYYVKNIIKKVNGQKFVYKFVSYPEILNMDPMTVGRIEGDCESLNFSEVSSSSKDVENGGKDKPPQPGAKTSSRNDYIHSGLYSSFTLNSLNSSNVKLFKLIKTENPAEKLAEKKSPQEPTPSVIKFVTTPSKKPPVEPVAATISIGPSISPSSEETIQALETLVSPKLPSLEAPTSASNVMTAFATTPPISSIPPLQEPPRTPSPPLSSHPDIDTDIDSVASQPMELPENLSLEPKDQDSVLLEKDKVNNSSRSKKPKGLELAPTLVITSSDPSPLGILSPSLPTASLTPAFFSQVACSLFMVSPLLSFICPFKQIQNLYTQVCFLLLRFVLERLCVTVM
Procedure, shortened: as §1

ETV2 = molecular target: T4, ETV2 (Homo sapiens, UniProt O00321 1-342)
T4 sequence: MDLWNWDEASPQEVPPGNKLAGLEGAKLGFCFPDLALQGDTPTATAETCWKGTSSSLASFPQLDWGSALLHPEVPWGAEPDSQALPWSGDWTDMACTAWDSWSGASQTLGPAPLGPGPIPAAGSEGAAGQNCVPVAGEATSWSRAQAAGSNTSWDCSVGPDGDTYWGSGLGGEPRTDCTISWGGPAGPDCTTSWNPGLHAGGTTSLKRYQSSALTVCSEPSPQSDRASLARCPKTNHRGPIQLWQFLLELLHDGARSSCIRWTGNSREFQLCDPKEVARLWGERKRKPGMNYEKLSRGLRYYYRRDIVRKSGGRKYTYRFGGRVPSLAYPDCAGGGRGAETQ
Procedure, shortened: as §1

ELF3 = molecular target: T5, ELF3 (Homo sapiens, UniProt P78545 1-371)
T5 sequence: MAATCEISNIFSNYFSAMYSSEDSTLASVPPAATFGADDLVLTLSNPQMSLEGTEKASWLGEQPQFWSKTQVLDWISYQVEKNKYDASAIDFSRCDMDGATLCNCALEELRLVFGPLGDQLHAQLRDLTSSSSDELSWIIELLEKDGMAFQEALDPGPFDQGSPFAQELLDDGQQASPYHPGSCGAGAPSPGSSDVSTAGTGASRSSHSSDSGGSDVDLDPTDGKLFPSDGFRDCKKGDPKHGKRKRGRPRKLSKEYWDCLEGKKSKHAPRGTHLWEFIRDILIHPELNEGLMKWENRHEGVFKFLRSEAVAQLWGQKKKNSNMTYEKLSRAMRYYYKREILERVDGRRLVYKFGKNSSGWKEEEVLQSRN
Procedure, shortened: as §1

ETV1 = ETV1 (Homo sapiens, UniProt P50549 1-477)
Procedure, shortened: as §1

ERF = molecular target: T6, ERF (Homo sapiens, UniProt P50548 1-548)
T6 sequence: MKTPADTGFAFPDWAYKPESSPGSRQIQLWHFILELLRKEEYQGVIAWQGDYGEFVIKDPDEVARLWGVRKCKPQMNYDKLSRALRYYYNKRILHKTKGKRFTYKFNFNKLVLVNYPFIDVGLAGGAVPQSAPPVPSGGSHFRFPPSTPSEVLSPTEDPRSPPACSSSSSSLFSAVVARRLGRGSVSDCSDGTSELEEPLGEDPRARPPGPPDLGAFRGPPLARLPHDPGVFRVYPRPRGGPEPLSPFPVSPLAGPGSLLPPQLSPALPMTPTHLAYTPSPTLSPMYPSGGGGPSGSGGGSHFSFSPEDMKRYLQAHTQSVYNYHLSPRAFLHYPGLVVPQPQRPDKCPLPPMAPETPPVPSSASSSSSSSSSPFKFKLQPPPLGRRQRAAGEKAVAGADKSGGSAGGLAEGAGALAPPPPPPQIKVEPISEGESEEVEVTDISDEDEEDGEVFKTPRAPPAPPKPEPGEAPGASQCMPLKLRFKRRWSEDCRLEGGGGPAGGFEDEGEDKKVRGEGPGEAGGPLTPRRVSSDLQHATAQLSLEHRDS
Procedure, shortened: as §1

ETV3L = molecular target: T7, ETV3L (Homo sapiens, UniProt Q6ZN32 1-361)
T7 sequence: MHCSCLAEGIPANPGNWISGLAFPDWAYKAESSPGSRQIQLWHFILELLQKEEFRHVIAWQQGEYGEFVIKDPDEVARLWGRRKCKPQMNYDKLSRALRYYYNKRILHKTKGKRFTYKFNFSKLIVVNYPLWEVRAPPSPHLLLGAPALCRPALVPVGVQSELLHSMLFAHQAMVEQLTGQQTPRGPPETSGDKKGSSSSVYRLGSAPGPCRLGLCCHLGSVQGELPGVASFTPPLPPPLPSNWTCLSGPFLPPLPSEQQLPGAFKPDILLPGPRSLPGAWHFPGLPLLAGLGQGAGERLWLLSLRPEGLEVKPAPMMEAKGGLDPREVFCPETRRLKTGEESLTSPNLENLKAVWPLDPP
Procedure, shortened: as §1

ETS2 = molecular target: T8, ETS2 (Homo sapiens, UniProt P15036 1-469)
T8 sequence: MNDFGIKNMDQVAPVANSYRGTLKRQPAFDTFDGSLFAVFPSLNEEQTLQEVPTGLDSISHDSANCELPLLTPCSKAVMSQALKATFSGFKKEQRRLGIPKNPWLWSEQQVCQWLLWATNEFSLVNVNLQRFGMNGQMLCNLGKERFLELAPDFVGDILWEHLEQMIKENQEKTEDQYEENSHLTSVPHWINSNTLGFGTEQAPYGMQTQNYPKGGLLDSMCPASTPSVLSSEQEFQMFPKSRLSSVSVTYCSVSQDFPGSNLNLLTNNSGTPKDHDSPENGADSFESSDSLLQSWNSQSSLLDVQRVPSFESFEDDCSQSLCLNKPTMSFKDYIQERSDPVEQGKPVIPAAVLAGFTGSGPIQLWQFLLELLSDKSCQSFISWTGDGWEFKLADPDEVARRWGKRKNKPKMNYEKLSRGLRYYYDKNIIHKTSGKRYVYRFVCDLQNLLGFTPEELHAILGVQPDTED
Procedure, shortened: as §1

SPDEF = molecular target: T9, SPDEF (Homo sapiens, UniProt O95238 1-335)
T9 sequence: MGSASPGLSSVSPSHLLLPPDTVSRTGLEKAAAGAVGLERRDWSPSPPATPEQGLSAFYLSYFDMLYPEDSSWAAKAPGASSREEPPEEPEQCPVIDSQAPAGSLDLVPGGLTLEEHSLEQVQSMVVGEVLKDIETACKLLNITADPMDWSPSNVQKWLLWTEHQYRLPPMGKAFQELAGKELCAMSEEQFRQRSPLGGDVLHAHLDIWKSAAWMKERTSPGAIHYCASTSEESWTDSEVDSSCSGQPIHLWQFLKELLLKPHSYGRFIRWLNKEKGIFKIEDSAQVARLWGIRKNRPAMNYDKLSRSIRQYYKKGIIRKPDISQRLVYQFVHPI
Procedure, shortened: as §1

ETV7 = molecular target: T10, ETV7 (Homo sapiens, UniProt Q9Y603 1-341)
T10 sequence: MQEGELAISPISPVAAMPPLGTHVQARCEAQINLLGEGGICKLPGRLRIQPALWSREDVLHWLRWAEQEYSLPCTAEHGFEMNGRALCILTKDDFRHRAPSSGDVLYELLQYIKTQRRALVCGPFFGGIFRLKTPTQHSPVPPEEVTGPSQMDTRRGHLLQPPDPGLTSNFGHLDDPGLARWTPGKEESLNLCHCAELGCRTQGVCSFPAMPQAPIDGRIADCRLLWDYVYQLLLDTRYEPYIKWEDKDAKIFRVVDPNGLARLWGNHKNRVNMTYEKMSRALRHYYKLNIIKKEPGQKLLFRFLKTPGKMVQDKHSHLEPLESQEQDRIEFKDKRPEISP
Procedure, shortened: as §1

ELF5 = molecular target: T11, ELF5 (Homo sapiens, UniProt Q9UKW6-2 1-255)
T11 sequence: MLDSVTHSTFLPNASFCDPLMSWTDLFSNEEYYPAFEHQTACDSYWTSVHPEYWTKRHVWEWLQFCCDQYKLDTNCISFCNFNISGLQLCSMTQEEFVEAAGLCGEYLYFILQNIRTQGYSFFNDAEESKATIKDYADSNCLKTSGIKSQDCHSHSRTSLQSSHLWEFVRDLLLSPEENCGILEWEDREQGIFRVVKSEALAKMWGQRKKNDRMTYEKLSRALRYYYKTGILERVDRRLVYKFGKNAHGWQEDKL
Procedure, shortened: as §1

ETV3 = molecular target: T12, ETV3 (Homo sapiens, UniProt P41162-2 1-143)
T12 sequence: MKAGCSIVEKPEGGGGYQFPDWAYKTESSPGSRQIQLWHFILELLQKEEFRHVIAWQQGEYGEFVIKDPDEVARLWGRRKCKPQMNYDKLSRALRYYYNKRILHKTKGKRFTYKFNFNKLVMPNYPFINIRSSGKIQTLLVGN
Procedure, shortened: as §1

ETV6 = ETV6 (Homo sapiens, UniProt P41212 1-452)
Procedure, shortened: as §1

ETV5, sequence (P41161 whole entry): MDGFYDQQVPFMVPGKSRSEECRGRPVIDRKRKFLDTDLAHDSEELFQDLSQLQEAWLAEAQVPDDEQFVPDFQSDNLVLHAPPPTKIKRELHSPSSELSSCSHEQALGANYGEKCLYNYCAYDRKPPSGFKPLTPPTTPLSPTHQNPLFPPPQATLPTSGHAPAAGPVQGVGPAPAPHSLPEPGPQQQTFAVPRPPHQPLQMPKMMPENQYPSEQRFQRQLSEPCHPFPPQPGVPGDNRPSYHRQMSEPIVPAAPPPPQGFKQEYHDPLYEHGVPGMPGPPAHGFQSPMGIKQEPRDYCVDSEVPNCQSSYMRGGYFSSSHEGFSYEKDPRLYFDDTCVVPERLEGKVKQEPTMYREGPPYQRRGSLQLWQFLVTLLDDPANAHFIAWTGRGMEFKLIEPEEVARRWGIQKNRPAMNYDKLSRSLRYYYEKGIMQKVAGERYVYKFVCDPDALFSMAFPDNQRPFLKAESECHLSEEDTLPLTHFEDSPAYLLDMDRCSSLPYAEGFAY
ELF4, sequence (Q99607 whole entry): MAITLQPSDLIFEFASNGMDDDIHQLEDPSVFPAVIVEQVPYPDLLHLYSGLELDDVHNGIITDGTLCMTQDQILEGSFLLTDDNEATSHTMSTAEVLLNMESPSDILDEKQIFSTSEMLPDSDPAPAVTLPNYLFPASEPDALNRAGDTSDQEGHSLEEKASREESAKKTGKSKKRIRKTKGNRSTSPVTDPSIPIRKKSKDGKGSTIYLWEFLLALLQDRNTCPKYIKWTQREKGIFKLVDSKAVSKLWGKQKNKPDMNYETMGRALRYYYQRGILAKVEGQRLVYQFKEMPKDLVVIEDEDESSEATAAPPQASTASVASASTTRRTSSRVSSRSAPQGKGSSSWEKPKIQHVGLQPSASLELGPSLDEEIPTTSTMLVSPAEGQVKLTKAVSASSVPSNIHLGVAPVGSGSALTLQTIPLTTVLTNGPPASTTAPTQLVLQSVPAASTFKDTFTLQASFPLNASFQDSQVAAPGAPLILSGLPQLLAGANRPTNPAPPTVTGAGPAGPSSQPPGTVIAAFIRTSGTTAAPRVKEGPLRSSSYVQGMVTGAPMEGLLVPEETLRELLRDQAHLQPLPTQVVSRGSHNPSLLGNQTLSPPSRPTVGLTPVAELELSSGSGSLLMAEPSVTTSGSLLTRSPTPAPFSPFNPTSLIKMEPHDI
ETV1, sequence (P50549 whole entry): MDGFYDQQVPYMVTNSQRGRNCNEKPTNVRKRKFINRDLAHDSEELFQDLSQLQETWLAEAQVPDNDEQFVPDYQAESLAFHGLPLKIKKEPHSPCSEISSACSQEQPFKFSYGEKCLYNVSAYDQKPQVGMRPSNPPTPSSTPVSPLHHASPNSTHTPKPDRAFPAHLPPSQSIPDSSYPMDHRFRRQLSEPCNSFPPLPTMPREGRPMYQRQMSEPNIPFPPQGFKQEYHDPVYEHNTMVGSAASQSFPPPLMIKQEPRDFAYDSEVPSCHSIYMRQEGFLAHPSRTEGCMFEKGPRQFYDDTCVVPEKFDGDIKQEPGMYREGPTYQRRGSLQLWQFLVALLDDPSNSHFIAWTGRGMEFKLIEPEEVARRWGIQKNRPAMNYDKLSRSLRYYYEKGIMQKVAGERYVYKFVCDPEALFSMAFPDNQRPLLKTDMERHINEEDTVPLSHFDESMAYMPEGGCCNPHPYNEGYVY
ETV6, sequence (P41212 whole entry): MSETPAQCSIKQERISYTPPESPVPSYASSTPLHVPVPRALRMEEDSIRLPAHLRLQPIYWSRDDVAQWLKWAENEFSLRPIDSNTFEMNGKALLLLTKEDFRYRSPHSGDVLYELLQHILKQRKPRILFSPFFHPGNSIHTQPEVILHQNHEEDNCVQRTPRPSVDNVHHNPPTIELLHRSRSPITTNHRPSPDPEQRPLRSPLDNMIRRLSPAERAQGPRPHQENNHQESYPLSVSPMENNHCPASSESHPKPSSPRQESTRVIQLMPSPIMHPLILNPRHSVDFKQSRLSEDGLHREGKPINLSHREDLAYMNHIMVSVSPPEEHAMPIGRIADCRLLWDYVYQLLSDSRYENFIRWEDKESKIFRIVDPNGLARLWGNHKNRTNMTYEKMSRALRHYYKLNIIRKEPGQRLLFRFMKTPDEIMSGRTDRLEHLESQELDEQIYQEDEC

Row | Sequence | binding signal (FEV) | binding signal (ETV5) | binding signal (SPIC) | binding signal (ELF4) | binding signal (ELK4) | binding signal (ETV2) | binding signal (ELF3) | binding signal (ETV1) | binding signal (ERF) | binding signal (ETV3L) | binding signal (ETS2) | binding signal (SPDEF) | binding signal (ETV7) | binding signal (ELF5) | binding signal (ETV3) | binding signal (ETV6)
1 | ACCTGA | 1.13 fold enrichment (6-mer frequency, TF over GST control) | 1.07 fold enrichment (6-mer frequency, TF over GST control) | 1 fold enrichment (6-mer frequency, TF over GST control) | 1.15 fold enrichment (6-mer frequency, TF over GST control) | 1.14 fold enrichment (6-mer frequency, TF over GST control) | 1.02 fold enrichment (6-mer frequency, TF over GST control) | 1.14 fold enrichment (6-mer frequency, TF over GST control) | 1.06 fold enrichment (6-mer frequency, TF over GST control) | 1.14 fold enrichment (6-mer frequency, TF over GST control) | 1.04 fold enrichment (6-mer frequency, TF over GST control) | 1.03 fold enrichment (6-mer frequency, TF over GST control) | 1.14 fold enrichment (6-mer frequency, TF over GST control) | 1.03 fold enrichment (6-mer frequency, TF over GST control) | 1.07 fold enrichment (6-mer frequency, TF over GST control) | 1.07 fold enrichment (6-mer frequency, TF over GST control) | 1.09 fold enrichment (6-mer frequency, TF over GST control)
2 | ACAACA | 1.2 fold enrichment (6-mer frequency, TF over GST control) | 1.16 fold enrichment (6-mer frequency, TF over GST control) | 1.13 fold enrichment (6-mer frequency, TF over GST control) | 1.19 fold enrichment (6-mer frequency, TF over GST control) | 1.14 fold enrichment (6-mer frequency, TF over GST control) | 1.28 fold enrichment (6-mer frequency, TF over GST control) | 1.32 fold enrichment (6-mer frequency, TF over GST control) | 1.23 fold enrichment (6-mer frequency, TF over GST control) | 1.31 fold enrichment (6-mer frequency, TF over GST control) | 1.17 fold enrichment (6-mer frequency, TF over GST control) | 1.18 fold enrichment (6-mer frequency, TF over GST control) | 1.19 fold enrichment (6-mer frequency, TF over GST control) | 1.23 fold enrichment (6-mer frequency, TF over GST control) | 1.22 fold enrichment (6-mer frequency, TF over GST control) | 1.27 fold enrichment (6-mer frequency, TF over GST control) | 1.29 fold enrichment (6-mer frequency, TF over GST control)
